Screening results (PubChem BioAssay)
Compounds with a hit are over-represented: about 2.8% of the library has one in this group of screens.
POLB inh – qHTS Assay for Inhibitors of DNA Polymerase Beta. Pol beta primer extension/strand displacement, fluorescence kinetic. Potency, µM (highest dose often 114 µM), for inactives: top-dose activity change, negative = inhibition, hits mostly inhibitors. 1.3% of 340,000 active. AID 485314, 2010; note: potency is the fitted concentration of half-maximal effect; % is set by controls: 0 for no effect and ±100 for the full control effect
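Kinetic readout of DNA synthesis with strand displacement by Pol beta. Compound and 10 nM enzyme sit 15 min at room temperature; 50 nM substrate starts the reaction, read immediately and at 10 min.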
Pol iota inh – qHTS for Inhibitors of Polymerase Iota. Pol iota fluorescent replication assay, 10 min. AID 588590, 2011. DNA polymerase iota (Homo sapiens), Q9UNA4. 1% of 390,000 active. Potency, µM (doses to about 115 µM), for the others: at the highest dose activity, negative = inhibition, most hits filed as inhibitors; note: potency is the fitted concentration of half-maximal effect
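Pol iota at 10 nM preincubated 15 min with compounds at room temperature; reaction started with fluorescent substrate, 50 nM final. Fluorescence read kinetically at 0 and 10 min; buffer-only wells as negative control.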
Pol kappa inh – qHTS for Inhibitors of Polymerase Kappa. purified Pol kappa, fluorescent DNA synthesis assay, 10 min. DNA polymerase kappa (Homo sapiens), Q9UBT6. 0.53% of 400,000 active. Potency, µM (titrated, usually from 107 µM), for the others: top-dose activity, negative = inhibition, actives largely listed as inhibitors. AID 588579, 2011; note: potency is the fitted concentration of half-maximal effect; % is set by controls: 0 for no effect and ±100 for the full control effect
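Inhibition of 10 nM Pol kappa is measured by a fluorescent read-out at 0 and 10 min following addition of 50 nM substrate (final), with a 15-min room-temperature compound preincubation.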
PI5P4Ka inh – qHTS for Inhibitors of phosphatidylinositol 5-phosphate 4-kinase (PI5P4K); max response, %; PI5P4Kalpha enzyme, ADP-Glo luminescence, 60 min; active compounds read low; Phosphatidylinositol 5-phosphate 4-kinase type-2 alpha (Homo sapiens), P48426; AID 652105, 2013; 1.2% of 330,000 active; active = max response of -50% or lower; inconclusive = between -30% and -50%; inactive = -30% or higher; note: value at the top dose of about 77 µM; % is set by controls: 0 for no effect and ±100 for the full control effect
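Reactions run in 0.038 M HEPES pH 7.4, 0.28 mM EGTA, 0.1% CHAPS and 5% DMSO, with PI5P4Kalpha, substrate, compound and 5 microM ATP final, one hour at room temperature. Readout is ADP-Glo luminescence.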
WRN inhibitor – qHTS for Inhibitors of WRN Helicase. Bifunctional 3'-5' exonuclease/ATP-dependent helicase WRN (Homo sapiens), Q14191. WRN helicase unwinding, fluorescent forked duplex, kinetic. Potency, µM (titrated, usually from 114 µM), inactives show at the top dose activity change, negative = inhibition, actives largely listed as inhibitors. 0.46% of 360,000 active; note: potency is the fitted concentration of half-maximal effect; % is set by controls: 0 for no effect and ±100 for the full control effect; nearly all actives have a fitted effect of over 55% in size
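Kinetic fluorescence helicase assay: unwinding of a quenched forked DNA duplex (100 nM final) with 2 mM ATP final raises red fluorescence (525/598 nm). Compounds sat 15 min at room temperature with 20 nM WRN beforehand.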
Pol eta inh – qHTS for Inhibitors of Polymerase Eta | Potency, µM (top dose mostly 114 µM), inactives show at the highest dose activity change, negative = inhibition, actives largely listed as inhibitors | recombinant Pol eta, fluorescent DNA replication assay | DNA polymerase eta (Homo sapiens), Q9Y253 | 1.2% of 390,000 active; note: potency is the fitted concentration of half-maximal effect; % is set by controls: 0 for no effect and ±100 for the full control effect
Target sequence (Q9Y253 whole entry, looked up): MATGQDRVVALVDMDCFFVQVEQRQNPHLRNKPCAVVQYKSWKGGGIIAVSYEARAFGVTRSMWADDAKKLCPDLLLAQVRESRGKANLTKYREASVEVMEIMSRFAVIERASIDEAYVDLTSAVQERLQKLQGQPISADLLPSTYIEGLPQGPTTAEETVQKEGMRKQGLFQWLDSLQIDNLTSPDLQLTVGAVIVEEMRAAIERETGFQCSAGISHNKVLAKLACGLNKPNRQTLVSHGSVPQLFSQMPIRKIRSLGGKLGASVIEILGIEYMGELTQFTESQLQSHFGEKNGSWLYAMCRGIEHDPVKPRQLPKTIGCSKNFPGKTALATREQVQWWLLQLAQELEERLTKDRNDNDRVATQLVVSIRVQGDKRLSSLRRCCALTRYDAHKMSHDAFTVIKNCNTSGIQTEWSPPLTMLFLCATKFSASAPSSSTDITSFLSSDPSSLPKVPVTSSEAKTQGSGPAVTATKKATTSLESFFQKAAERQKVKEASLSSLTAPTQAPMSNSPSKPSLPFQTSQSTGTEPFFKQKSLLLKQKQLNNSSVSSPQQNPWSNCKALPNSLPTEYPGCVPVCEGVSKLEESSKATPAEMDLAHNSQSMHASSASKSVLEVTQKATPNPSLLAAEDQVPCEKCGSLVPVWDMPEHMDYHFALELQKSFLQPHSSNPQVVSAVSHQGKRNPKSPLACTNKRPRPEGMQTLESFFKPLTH
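Fluorescent replication assay: 50 nM final substrate added after a 15 min room-temperature compound preincubation with 10 nM enzyme. Signal taken at 0 min and again at 10 min.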
The depositor's hits bear a star; u = inconclusive; x = not tested or not shown; [ ] = remark or other dose. Unless noted, calls come from the whole dose curve; as a rule, active = well fitted curve in the direction sought with a large enough effect; inconclusive = small, poorly fitted or top-dose-only effect, or another doubt; inactive = no such curve, though single readings can be large; an effect the other way counts as inactive or inconclusive.

SMILES | POLB inh | Pol iota inh | Pol kappa inh | PI5P4Ka inh | WRN inhibitor | Pol eta inh
O=C(Nc1ccc(NC(=O)c2ccc(Cl)cc2Cl)cc1)c1ccc2c(c1)OCO2 | 60% | 37% | 1% | -2 | 19% | -7%
COc1ccc(OC)c(/C=C2\SC(=S)N(NS(=O)(=O)c3ccccc3)C2=O)c1 | u | u | -4%[60.1 µM] | u | -11% | -8%
COc1cc(OC)c(NC(=O)c2cnn(-c3ccccc3)c2-n2cccc2)cc1Cl | 50µM* | u | -2% | x | x | 0%
OC(c1ccc(F)c(F)c1)c1nc(-c2ccc3c(c2)OCO3)cs1 (stereo unspecified) | x | x | x | -1 | -9% | x
CCC(C)NC(=O)C1CCN(S(=O)(=O)c2cc([N+](=O)[O-])ccc2Cl)CC1 (stereo unspecified) | -1% | 58% | -12% | 0 | -5% | -17%
O=C(/C=C1\OCc2ccccc21)c1ccccc1 | x | x | x | 4 | 8% | x
Oc1[nH]c2ccccc2c1N=Nc1ccccn1 | x | 8% | -6% | 0 | -16% | u
Cc1cccc(C(=O)Nc2nnc(S(=O)(=O)N(C)Cc3ccc(Cl)cc3)s2)c1 | 24% | 89µM* | -1% | x | x | -11%
Cc1nnc(NC(=O)c2ccc3c(c2)NC(=O)CS3)s1 | x | -14% | -18% | -5 | -3% | 0%
O=C(OCCOc1ccc(Br)cc1)c1ccc(Cl)c(S(=O)(=O)N2CCOCC2)c1 | x | 13% | 2% | 9 | -6% | 0%
CCOC(=O)CSc1nc2c(sc(=S)n2-c2ccc(OCC)cc2)c(=O)[nH]1 | 43% | 23% | -3% | -4 | -1% | -4%
O=C(CSc1ncnc2nc[nH]c12)c1ccccc1 | 2% | 5% | -5% | -5 | -7% | 6%
O=c1c2ccccc2sn1-c1ccccc1F | x | x | x | -106* | -5% | -4%
CC(C)CCNC(=O)CN1C(=O)CSc2ccc(S(=O)(=O)N3CCCCC3)cc21 | 37% | 4% | -9%[60.1 µM] | x | x | -3%
COc1cccc(Cn2c(=O)c(-c3cccc(F)c3)nc3cncnc32)c1 | x | x | -3%[60.1 µM] | x | x | x
Cc1ccc2cc(CN(C)C(=O)c3cccc(Cl)c3)c(=O)[nH]c2c1 | 25% | 7% | -7% | x | x | -5%
O=C(NCC(c1ccco1)N1CCCC1)c1ccc(S(=O)(=O)Nc2ccccc2Cl)cc1 (stereo unspecified) | x | u | 79µM* | -1 | -10% | u
COc1cccc(/C=N/NC(=O)c2c(C)nc3ccc(Br)cn23)c1O | 79µM* | u | -10% | 4 | -11% | 9%
COc1ccccc1NC(=O)C1=C(C)Nc2nc(SC)nn2C1c1ccccc1Cl (stereo unspecified) | -4% | 28% | -22% | x | x | -30%
O=C1c2cccnc2-c2ncccc21 | 0% | 13% | -5% | 1 | -11% | -9%
CC(C)=CCc1cc([C@@H]2CC(=O)c3ccc(O)c(CC=C(C)C)c3O2)ccc1O | x | 10% | -11% | -100* | -3% | -24%
Cc1ccc(NC(=O)Cn2cc(C(=O)c3ccco3)c3ccccc32)cc1 | 11µM* | 79µM* | -3%[60.1 µM] | x | x | -5%
Cn1cccc1Cc1nnc(SCC(=O)NCc2ccco2)n1CCc1ccccc1 | u | 22µM* | u | x | u | -29%
Cc1ccc(-c2cc(C(=O)Oc3ccccc3)c3cccc(C)c3n2)cc1 | u | u | -30% | x | x | 50µM*
COC(=O)c1oc2ccccc2c1N | 5% | u | -16% | 3 | 0% | 11%
SMILES | POLB inh | Pol iota inh | Pol kappa inh | PI5P4Ka inh | WRN inhibitor | Pol eta inh
Cc1ccc2c(c1)-c1ccccc1S(=O)(=O)N2 | 7% | 14% | 1% | 5 | -3% | -7%
CCCCC(=O)N1C/C=C\C(c2ccc(OC)cc2)N(Cc2ccc(F)cc2)C(=O)C1Cc1ccccc1 (stereo unspecified) | x | 1% | -9% | x | x | x
O=C(CN1C(=O)/C(=C/c2cccc(Br)c2)SC1=S)NCCCN1CCOCC1 | 1% | u | -23% | -14 | 79µM* | u
COC(=O)c1ccccc1NC(=O)COC(=O)/C=C/c1ccco1 | u | 29% | 3% | -1 | -4% | -3%
CCC(=O)OCOc1ccc(/C=C2/CCC(CN(C)C)C2=O)cc1 (stereo unspecified) | x | u | -9% | -14 | 11µM* | 13µM*
C/C=C/C=C/C(=O)N1CC2(CC(c3cccc(NC(=O)CCCCC)c3)=NO2)C[C@H]1C(N)=O (stereo partly specified) | 14% | u | -12% | -76* | -11% | u
CCn1c2ccccc2c2cc(NC(=O)COC(=O)c3ccccc3F)ccc21 | 24% | 23% | -12% | 5 | -9%[57.1 µM] | -15%
Cc1cc(=O)oc2cc(OCc3ccc(C(=O)N4CCN(c5ccccc5)CC4)cc3)ccc12 | 11µM* | 121% | -2% | -18 | -11% | 3%
Cc1nc(SCC(=O)c2ccc(F)cc2)n[nH]1 | 33% | 21% | -3% | -74* | -5% | -17%
CC(/C=C/c1ccccc1F)=N\NC(=O)c1ccc(Cl)cc1 | -18% | 24% | -6% | -68* | -32% | -9%
Oc1ccc(Nc2nc3ccccc3nc2Nc2ccc(O)cc2)cc1 | 40µM* | u | -16% | -21 | -29% | u
CN1CCN(C(=S)NC(=O)c2ccc(Cl)cc2)CC1 | u | u | -12% | -91* | -24% | u
Cc1cc(C)c(S(=O)(=O)N(CC(=O)NCc2cccnc2)C2CCCCC2)c(C)c1 | -27% | 89µM* | -9% | 0 | 4% | -6%
Cn1cnc(S(=O)(=O)Nc2ccccc2N2CCOCC2)c1 | 27% | 106% | -4% | -4 | -29% | 4%
O=[N+]([O-])c1ccc2[nH]c(O)c(N=NC(=S)Nc3cccnc3)c2c1 | u | u | 89µM* | u | u | u
CCc1[nH]c(=S)c(C#N)c2c1CCCC2 | -23% | -10% | 1% | -52* | -19% | -22%
CCOC(=O)N1CCc2c(sc(NC(=O)c3ccc(S(=O)(=O)N4CCCC4)cc3)c2C#N)C1 | 33% | 27% | -15% | -82* | -7% | -22%
CCCCC1=CC2=CC(=O)C(C)(OC(=O)c3cnc4ccccc4n3)C(=O)C2=CO1 (stereo unspecified) | 50µM* | x | x | x | x | x
